Experimental data as given in PubChem BioAssay AID1159580 (chemical genetic matrix, 2015).
About 2,000 (36%) of roughly 5,500 compounds were called active. Roughly 18% stayed inconclusive and do not appear here. Cut-off read from the data, not from the text of the source: active = normalized growth mostly below about 0.91 (no sharp cut-off); inconclusive = no clear call, values can overlap the other calls; inactive = mostly above about 0.92. This is one part of the list.

Test: chemical genetic growth profiling, strain panel (AID 1159580);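 note: tested at 20 µM; growth read once vehicle control cultures reached saturation at 30 °C; 1 = growth at the plate median or of vehicle wells; lower values mean less growth of the strain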
Settings: growth OD

Measured: normalized growth

CN(C)CCC[C@@]1(c2ccc(F)cc2)OCc2cc(C#N)ccc21
inactive: S. cerevisiae deletion strains, locus YAL013W, strain DEP1, hits give low values 1.02 | S. cerevisiae deletion strains, locus YBR021W, strain FUR4, hits give low values 1.02 | S. cerevisiae deletion strains, locus YBR229C, strain ROT2, hits give low values 1.01 | S. cerevisiae deletion strains, locus YCL029C, strain bik1, hits give low values 1.02 | S. cerevisiae deletion strains, locus YDL035C, strain GPR1, hits give low values 1.02 | S. cerevisiae deletion strains, locus YDL074C, strain BRE1, hits give low values 1.02 | S. cerevisiae deletion strains, locus YDL101C, strain DUN1, hits give low values 1.02 | S. cerevisiae deletion strains, locus YDL134C, strain PPH21, hits give low values 1.01 | S. cerevisiae deletion strains, locus YDL185W, strain tfp1, hits give low values 1.03 | S. cerevisiae deletion strains, locus YDL192W, strain arf1, hits give low values 1.02 | S. cerevisiae deletion strains, locus YDR101C, strain arx1, hits give low values 1.02 | S. cerevisiae deletion strains, locus YDR150W, strain NUM1, hits give low values 1.02 | S. cerevisiae deletion strains, locus YDR162C, strain NBP2, hits give low values 1.01 | S. cerevisiae deletion strains, locus YDR318W, strain mcm21, hits give low values 1.03 | S. cerevisiae deletion strains, locus YDR388W, hits give low values 1.02 | S. cerevisiae deletion strains, locus YDR502C, strain sam2, hits give low values 1.02 | S. cerevisiae deletion strains, locus YEL061C, strain CIN8, hits give low values 1.01 | S. cerevisiae deletion strains, locus YER110C, hits give low values 1.03 | S. cerevisiae deletion strains, locus YER155C, strain BEM2, hits give low values 1.01 | S. cerevisiae deletion strains, locus YER167W, strain BCK2, hits give low values 1.02 | S. cerevisiae deletion strains, locus YGL078C, strain dbp3, hits give low values 1.03 | S. cerevisiae deletion strains, locus YGL086W, strain mad1, hits give low values 1.02 | S. cerevisiae deletion strains, locus YGL248W, strain PDE1, hits give low values 1.02 | S. cerevisiae deletion strains, locus YGR078C, strain PAC10, hits give low values 1.03 | S. cerevisiae deletion strains, locus YGR135W, strain pre9, hits give low values 1.03 | S. cerevisiae deletion strains, locus YGR229C, strain SMI1, hits give low values 1.02 | S. cerevisiae deletion strains, locus YGR252W, strain gcn5, hits give low values 1.06 | S. cerevisiae deletion strains, locus YHR030C, strain SLT2, hits give low values 1.01 | S. cerevisiae deletion strains, locus YHR079C, strain IRE1 (second series), hits give low values 1.02 | S. cerevisiae deletion strains, locus YHR094C, strain hxt1, hits give low values 1.02 | S. cerevisiae deletion strains, locus YHR129C, strain ARP1, hits give low values 1.01 | S. cerevisiae deletion strains, locus YHR200W, strain rpn10, hits give low values 1.02 | S. cerevisiae deletion strains, locus YIL066C, strain RNR3, hits give low values 1.03 | S. cerevisiae deletion strains, locus YIL073C, strain SPO22, hits give low values 1.06 | S. cerevisiae deletion strains, locus YIL125W, strain kgd1, hits give low values 1.02 | S. cerevisiae deletion strains, locus YIR030C, strain dcg1, hits give low values 1.02 | S. cerevisiae deletion strains, locus YJL095W, strain BCK1, hits give low values 1.02 | S. cerevisiae deletion strains, locus YJL134W, strain LCB3, hits give low values 1.03 | S. cerevisiae deletion strains, locus YJL168C, strain set2, hits give low values 1.02 | S. cerevisiae deletion strains, locus YJL187C, strain SWE1 (second series), hits give low values 1.02 | S. cerevisiae deletion strains, locus YJR043C, strain POL32, hits give low values 1.01 | S. cerevisiae deletion strains, locus YJR075W, strain HOC1, hits give low values 1.01 | S. cerevisiae deletion strains, locus YKL009W, strain mrt4, hits give low values 1.03 | S. cerevisiae deletion strains, locus YKL068W, hits give low values 1.02 | S. cerevisiae deletion strains, locus YKL085W, strain MDH1 (second series), hits give low values 0.999 | S. cerevisiae deletion strains, locus YKL085W, strain MDH1, hits give low values 0.999 | S. cerevisiae deletion strains, locus YKL190W, strain CNB1, hits give low values 1.03 | S. cerevisiae deletion strains, locus YKR001C, strain vps1, hits give low values 1.03 | S. cerevisiae deletion strains, locus YLR039C, strain RIC1, hits give low values 1.04 | S. cerevisiae deletion strains, locus YLR058C, strain SHM2, hits give low values 1.02 | S. cerevisiae deletion strains, locus YLR102C, strain apc9, hits give low values 1.02 | S. cerevisiae deletion strains, locus YLR262C, strain YPT6, hits give low values 1.04 | S. cerevisiae deletion strains, locus YLR268W, strain sec22, hits give low values 1.01 | S. cerevisiae deletion strains, locus YLR330W, strain CHS5, hits give low values 1.01 | S. cerevisiae deletion strains, locus YLR342W, strain FKS1 (second series), hits give low values 1.03 | S. cerevisiae deletion strains, locus YLR371W, strain rom2, hits give low values 1.02 | S. cerevisiae deletion strains, locus YLR418C, strain cdc73, hits give low values 1 | S. cerevisiae deletion strains, locus YML016C, strain PPZ1, hits give low values 1.02 | S. cerevisiae deletion strains, locus YML032C, strain rad52, hits give low values 1.02 | S. cerevisiae deletion strains, locus YML124C, strain tub3, hits give low values 1.01 | S. cerevisiae deletion strains, locus YMR078C, strain ctf18, hits give low values 1.03 | S. cerevisiae deletion strains, locus YMR223W, strain ubp8, hits give low values 1.04 | S. cerevisiae deletion strains, locus YMR263W, strain SAP30, hits give low values 1.02 | S. cerevisiae deletion strains, locus YMR307W, strain GAS1, hits give low values 1.05 | S. cerevisiae deletion strains, locus YNL067W, strain RPL9B, hits give low values 1.02 | S. cerevisiae deletion strains, locus YNL128W, strain TEP1, hits give low values 1.02 | S. cerevisiae deletion strains, locus YNL153C, strain GIM3, hits give low values 1.01 | S. cerevisiae deletion strains, locus YNL233W, strain BNI4, hits give low values 1.01 | S. cerevisiae deletion strains, locus YNL250W, strain rad50, hits give low values 1.03 | S. cerevisiae deletion strains, locus YNL271C, strain bni1, hits give low values 1.03 | S. cerevisiae deletion strains, locus YNL298W, strain CLA4, hits give low values 1.04 | S. cerevisiae deletion strains, locus YNL307C, strain MCK1, hits give low values 1.02 | S. cerevisiae deletion strains, locus YNL322C, strain KRE1, hits give low values 1.01 | S. cerevisiae deletion strains, locus YNR052C, strain pop2, hits give low values 1.02 | S. cerevisiae deletion strains, locus YOL006C, strain TOP1, hits give low values 1.05 | S. cerevisiae deletion strains, locus YOL012C, strain htz1 1.16 | S. cerevisiae deletion strains, locus YOL147C, strain pex11, hits give low values 1.02 | S. cerevisiae deletion strains, locus YOR061W, strain CKA2, hits give low values 1.02 | S. cerevisiae deletion strains, locus YOR069W, strain VPS5, hits give low values 1.01 | S. cerevisiae deletion strains, locus YOR136W, strain idh2, hits give low values 1.02 | S. cerevisiae deletion strains, locus YOR144C, strain elg1, hits give low values 1.02 | S. cerevisiae deletion strains, locus YOR184W, strain ser1, hits give low values 1.03 | S. cerevisiae deletion strains, locus YOR316C, strain cot1, hits give low values 1.02 | S. cerevisiae deletion strains, locus YPL055C, strain LGE1, hits give low values 1.03 | S. cerevisiae deletion strains, locus YPL241C, strain CIN2, hits give low values 1.01 | S. cerevisiae deletion strains, locus YPR119W, strain clb2, hits give low values 1.01 | S. cerevisiae deletion strains, locus YPR141C, strain kar3, hits give low values 1.03 | S. cerevisiae deletion strains, locus YPR163C, strain tif3, hits give low values 1.02 | S. cerevisiae deletion strains, locus YPR167C, strain met16, hits give low values 1.02 | S. cerevisiae deletion strains, strain wtn01, hits give low values 1.01 | S. cerevisiae strains, strain wild type, hits give low values 1.02
